Assay results from PubChem BioAssay (Tox21).
Results filed as inconclusive are left out. A call without a number means that no potency is given here. A number with no mark means an inactive call. Activity calls are given as the source filed them. Unless noted, calls follow the shape of the dose curve; as a rule, active = well fitted curve in the direction sought with a large enough effect in the repeat runs; inconclusive = weak or mixed curves; inactive = no such curve, though single readings can be large; an effect the other way counts as inactive or inconclusive.

Columns and labels:
[1] = qHTS assay to identify small molecule antagonists of the thyroid receptor (TR) signaling pathway - cell viability counter screen (AID 743064); also: nearly all actives have a fitted effect of over 50% in size
Summary of the method: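 In rat pituitary GH3.TRE-Luc reporter cells co-exposed to compound and 1 nM T3 for 23.5 h, cytotoxicity was assessed with CellTiter-Fluor in the same wells, read by fluorescence.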

[2] = qHTS assay to identify small molecule antagonists of the thyroid receptor (TR) signaling pathway (AID 743065); also: nearly all actives have a fitted effect of over 55% in size
Summary of the method: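 GH3.TRE-Luc rat pituitary cells carrying two TR response elements driving luciferase were plated for 4 h, given compound plus 1 nM T3 (final), and incubated 23.5 h at 37 C. ONE-Glo luminescence measured reporter inhibition; CellTiter-Fluor fluorescence tracked cytotoxicity.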

[3] = tested on: thyroid hormone receptor (rat, GH3 cells); test: qHTS assay to identify small molecule agonists of the thyroid receptor (TR) signaling pathway (AID 743066; calls by dose curve)
[4] = molecular target: Estrogen receptor (Homo sapiens) (UniProt P03372); test: qHTS assay to identify small molecule antagonists of the estrogen receptor alpha (ER-alpha) signaling pathway (AID 743069; active = well fitted curve in the direction sought with a large enough effect in the signal ratio in the repeat runs, not every such curve was filed as active; the % refers to the signal ratio)
Summary of the method: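 Estradiol-stimulated ER-alpha-UAS-bla HEK293 cells, 18 hr compound exposure at 37C. LiveBLAzer B/G substrate, 2 hr RT, fluorescence read.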

[5] = qHTS assay to identify small molecule antagonists of the estrogen receptor alpha (ER-alpha) signaling pathway - cell viability counter screen (AID 743074; calls by dose curve;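 also: HEK293 cells carrying ER-alpha-UAS-bla reporter stimulated with 17beta-estradiol; nearly all actives have a fitted effect of over 45% in size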)
[6] = molecular target: Estrogen receptor (Homo sapiens) (UniProt P03372); test: qHTS assay to identify small molecule agonists of the estrogen receptor alpha (ER-alpha) signaling pathway (AID 743075; calls by dose curve;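 also: HEK293 GripTite cells with ER-alpha and UAS-driven beta-lactamase reporter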)
[7] = molecular target: Estrogen receptor (Homo sapiens) (UniProt P03372); test: qHTS assay to identify small molecule agonists of the estrogen receptor alpha (ER-alpha) signaling pathway using the BG1 cell line (AID 743079); conditions: BG1Luc4E2 cells, ERE-luciferase agonist, 22 h; activation: at 70.3 µM (top of the series); also: nearly all actives have a fitted effect of over 20% in size; also: potency is read from the fitted curve at half-maximal effect
[8] = qHTS assay to identify small molecule antagonists of the estrogen receptor alpha (ER-alpha) signaling pathway using the BG1 cell line (AID 743080; calls by dose curve;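 also: BG1 cells stimulated with 17beta-estradiol alongside compound; nearly all actives have a fitted effect of over 25% in size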)
Summary of the method: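 Endogenous full-length ER-alpha in BG1-Luc-4E2 cells drives a stably integrated 4×ERE luciferase gene; compounds were tested against 17beta-estradiol over 21.5 h, with luminescence and multiplexed viability fluorescence recorded.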

[9] = qHTS assay to identify small molecule antagonists of the estrogen receptor alpha (ER-alpha) signaling pathway using the BG1 cell line - cell viability counter screen (AID 743081);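 also: compound given together with 17beta-estradiol as the ER stimulus; nearly all actives have a fitted effect of over 45% in size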
[10] = molecular target: Aromatase (Homo sapiens) (UniProt P11511); test: qHTS assay to identify aromatase inhibitors (AID 743083); also: nearly all actives have a fitted effect of over 55% in size
[11] = qHTS assay to identify aromatase inhibitors - cell viability counter screen (AID 743084);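 also: cells stimulated with testosterone during compound exposure; nearly all actives have a fitted effect of over 55% in size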
[12] = molecular target: Aryl hydrocarbon receptor (Homo sapiens) (UniProt P35869); test: qHTS assay to identify small molecule that activate the aryl hydrocarbon receptor (AhR) signaling pathway (AID 743085);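 also: HG2L7.5c1 human HepG2 liver cells with stably integrated DRE-driven firefly reporter; nearly all actives have a fitted effect of over 15% in size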
Summary of the method: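 AhR agonist activity is inferred from enhanced light output of a DRE-controlled firefly luciferase reporter in HepG2 cells, measured with ONE-Glo following 24 h treatment at 37C.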

[13] = qHTS assay to identify small molecule that activate the aryl hydrocarbon receptor (AhR) signaling pathway - cell viability counter screen (AID 743086);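 also: HepG2 liver cells carrying the AhR DRE luciferase reporter; nearly all actives have a fitted effect of over 45% in size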
Summary of the method: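 HepG2-AhR-luc (HG2L7.5c1) cells, 4000/well, were preincubated 5 h at 37C, exposed to compound in qHTS format for 24 hr at 37C, then given CellTiter-Fluor for 30 min; viability was read as fluorescence in the reporter wells.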

[14] = molecular target: Peroxisome proliferator-activated receptor gamma (Homo sapiens) (UniProt P37231); test: qHTS assay to identify small molecule agonists of the peroxisome proliferator-activated receptor gamma (PPARg) signaling pathway (AID 743094; active = well fitted activation curve with a large enough effect in the signal ratio in the repeat runs, not every such curve was filed as active; the % refers to the signal ratio)
Summary of the method: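 Beta-lactamase FRET fluorescence was the read-out after a 1 h room-temperature substrate step, following 17 h compound treatment at 37C of HEK293H cells expressing a UAS-driven bla reporter responsive to PPARg.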

[15] = qHTS assay to identify small molecule phospholipidosis (PLD) inducers (AID 1259344; active = well fitted curve in the direction sought with a large enough effect; an effect the other way counts as inactive or inconclusive)
Summary of the method: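 HepG2 cells grown on collagen I take up LipidTOX Red while exposed to compound for 24 h; after fixation they are imaged at 20x and pit metrics are extracted.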

[16] = molecular target: Nuclear receptor subfamily 1 group I member 2 (Rattus norvegicus) (UniProt Q9R1A7); test: Rat pregnane X receptor (rPXR) activation by small molecules, qHTS assay (AID 1346983); conditions: rPXR luciferase reporter cells, One-Glo luminescence, 24 h; max activation: active compounds read high; also: nearly all actives have a fitted effect of over 20% in size
Summary of the method: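 Cell-based rPXR luciferase reporter assay, 2,000 cells per well, rested 5hr at 37 C before compound addition in DMSO, then 24 hr at 37 C. One-Glo reagent was added and luminescence read after 30 min at room temperature.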

[17] = molecular target: Nuclear receptor subfamily 1 group I member 2 (Homo sapiens) (UniProt O75469); test: CYP3A4 induction through human pregnane X receptor (PXR) by small molecules, qHTS assay (AID 1346984); also: nearly all actives have a fitted effect of over 40% in size
Summary of the method: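 Luminescence readout: luciferase signal after One-Glo (30 min, room temperature), following 3 h at 37C with 3uM final Luciferin-IPA P450 substrate. Cells were DPX-2 (HepG2, PXR/CYP3A4-luc co-transfected) dosed for 24 h.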

[18] = molecular target: Nuclear receptor subfamily 1 group I member 2 (Homo sapiens) (UniProt O75469); test: Human pregnane X receptor (PXR) activation by small molecules, qHTS assay (AID 1346985); also: nearly all actives have a fitted effect of over 40% in size
Summary of the method: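 DPX-2 cells (HepG2 co-transfected with a PXR response element and a CYP3A4-promoter luciferase construct) were seeded at 2,000 per well, rested 5 hr at 37C, then exposed to DMSO-dissolved compounds for 24 hr. Activation was read as luciferase luminescence.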

Sequence of Peroxisome proliferator-activated receptor gamma (Homo sapiens) (P37231 whole entry, looked up): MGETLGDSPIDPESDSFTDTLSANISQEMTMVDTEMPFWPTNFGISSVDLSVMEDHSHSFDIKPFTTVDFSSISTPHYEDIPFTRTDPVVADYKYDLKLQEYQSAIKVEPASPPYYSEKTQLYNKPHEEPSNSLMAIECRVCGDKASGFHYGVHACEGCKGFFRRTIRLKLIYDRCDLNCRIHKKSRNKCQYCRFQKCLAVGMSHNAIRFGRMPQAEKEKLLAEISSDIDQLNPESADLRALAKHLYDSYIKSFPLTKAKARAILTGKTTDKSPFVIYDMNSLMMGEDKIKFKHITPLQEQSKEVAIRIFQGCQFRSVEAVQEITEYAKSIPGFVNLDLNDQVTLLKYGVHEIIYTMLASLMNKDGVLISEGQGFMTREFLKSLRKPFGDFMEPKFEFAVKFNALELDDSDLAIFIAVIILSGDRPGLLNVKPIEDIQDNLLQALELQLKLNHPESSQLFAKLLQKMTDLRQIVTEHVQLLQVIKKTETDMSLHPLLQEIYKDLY
Sequence of Estrogen receptor (Homo sapiens) (P03372 whole entry, looked up): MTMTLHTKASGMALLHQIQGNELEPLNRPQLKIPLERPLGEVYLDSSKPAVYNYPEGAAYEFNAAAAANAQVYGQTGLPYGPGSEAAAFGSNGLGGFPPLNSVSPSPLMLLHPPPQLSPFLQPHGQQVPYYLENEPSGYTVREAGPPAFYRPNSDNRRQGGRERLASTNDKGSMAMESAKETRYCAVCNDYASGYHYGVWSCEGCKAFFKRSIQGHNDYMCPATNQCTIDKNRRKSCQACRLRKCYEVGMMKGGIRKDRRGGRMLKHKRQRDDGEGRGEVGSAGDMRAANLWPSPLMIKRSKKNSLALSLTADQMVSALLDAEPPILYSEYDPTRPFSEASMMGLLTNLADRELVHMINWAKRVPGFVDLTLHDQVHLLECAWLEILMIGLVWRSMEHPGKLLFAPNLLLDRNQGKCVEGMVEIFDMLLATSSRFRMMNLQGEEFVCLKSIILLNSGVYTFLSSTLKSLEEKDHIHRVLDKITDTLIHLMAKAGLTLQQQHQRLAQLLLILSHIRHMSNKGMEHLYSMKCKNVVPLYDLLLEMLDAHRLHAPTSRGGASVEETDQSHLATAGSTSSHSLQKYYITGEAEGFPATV
Sequence of Aryl hydrocarbon receptor (Homo sapiens) (P35869 whole entry, looked up): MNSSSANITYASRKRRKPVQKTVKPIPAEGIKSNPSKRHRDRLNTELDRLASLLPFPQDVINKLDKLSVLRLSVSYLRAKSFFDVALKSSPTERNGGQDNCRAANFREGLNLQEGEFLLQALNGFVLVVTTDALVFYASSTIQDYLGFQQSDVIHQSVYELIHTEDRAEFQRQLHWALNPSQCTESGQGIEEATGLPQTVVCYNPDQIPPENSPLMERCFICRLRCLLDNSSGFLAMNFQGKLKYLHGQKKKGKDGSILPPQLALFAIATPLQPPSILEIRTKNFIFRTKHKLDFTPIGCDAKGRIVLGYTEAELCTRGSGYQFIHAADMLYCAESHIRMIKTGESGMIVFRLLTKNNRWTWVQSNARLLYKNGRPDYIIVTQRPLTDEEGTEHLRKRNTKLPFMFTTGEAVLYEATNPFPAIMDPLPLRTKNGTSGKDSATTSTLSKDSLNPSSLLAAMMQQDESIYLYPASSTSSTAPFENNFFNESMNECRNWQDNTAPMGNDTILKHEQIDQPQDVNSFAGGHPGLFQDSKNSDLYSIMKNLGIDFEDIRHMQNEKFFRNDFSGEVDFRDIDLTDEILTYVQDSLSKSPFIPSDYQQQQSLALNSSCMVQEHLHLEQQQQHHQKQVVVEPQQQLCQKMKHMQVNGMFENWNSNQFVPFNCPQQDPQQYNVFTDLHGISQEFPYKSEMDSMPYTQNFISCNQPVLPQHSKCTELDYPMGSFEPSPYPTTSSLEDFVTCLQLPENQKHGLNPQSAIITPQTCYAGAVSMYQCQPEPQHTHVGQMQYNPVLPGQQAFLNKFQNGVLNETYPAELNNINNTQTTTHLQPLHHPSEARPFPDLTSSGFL
Sequence of Aromatase (Homo sapiens) (P11511 whole entry, looked up): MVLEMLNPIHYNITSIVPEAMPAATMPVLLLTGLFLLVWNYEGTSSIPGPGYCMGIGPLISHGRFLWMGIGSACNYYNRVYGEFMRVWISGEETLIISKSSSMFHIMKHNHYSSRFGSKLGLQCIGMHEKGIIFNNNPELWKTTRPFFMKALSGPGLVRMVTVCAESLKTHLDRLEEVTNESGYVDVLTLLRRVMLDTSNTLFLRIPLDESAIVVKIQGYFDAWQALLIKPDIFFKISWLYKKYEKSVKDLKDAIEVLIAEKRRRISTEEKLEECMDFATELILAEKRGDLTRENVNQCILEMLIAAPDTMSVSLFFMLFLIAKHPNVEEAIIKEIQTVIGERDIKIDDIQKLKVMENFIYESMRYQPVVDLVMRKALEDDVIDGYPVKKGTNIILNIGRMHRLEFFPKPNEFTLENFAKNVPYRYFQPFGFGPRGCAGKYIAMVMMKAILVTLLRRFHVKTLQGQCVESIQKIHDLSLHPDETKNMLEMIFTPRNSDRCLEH
Sequence of Nuclear receptor subfamily 1 group I member 2 (Rattus norvegicus) (Q9R1A7 whole entry, looked up): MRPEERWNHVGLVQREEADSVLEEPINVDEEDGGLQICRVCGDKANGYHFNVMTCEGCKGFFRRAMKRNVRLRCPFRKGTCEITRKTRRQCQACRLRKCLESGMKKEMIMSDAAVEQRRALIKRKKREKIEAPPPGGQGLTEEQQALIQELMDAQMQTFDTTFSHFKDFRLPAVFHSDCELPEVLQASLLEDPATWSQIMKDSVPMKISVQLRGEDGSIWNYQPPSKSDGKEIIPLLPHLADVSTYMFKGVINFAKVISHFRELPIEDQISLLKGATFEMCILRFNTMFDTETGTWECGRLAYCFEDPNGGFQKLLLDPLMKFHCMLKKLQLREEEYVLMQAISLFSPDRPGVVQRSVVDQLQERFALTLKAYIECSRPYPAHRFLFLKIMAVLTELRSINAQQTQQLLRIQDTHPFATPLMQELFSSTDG

| SMILES | Potency [1] | Potency [2] | Potency [3] | Potency [4] | Potency [5] | Potency [6] | Potency [7] | Potency [8] | Potency [9] | Potency [10] | Potency [11] | Potency [12] | Potency [13] | Potency [14] | Potency [15] | max activation [16] | Potency [17] | Potency [18] |
| --- | --- | --- | --- | --- | --- | --- | --- | --- | --- | --- | --- | --- | --- | --- | --- | --- | --- | --- |
| CC(=O)N(CC(C)C(=O)O)c1c(I)cc(I)c(N)c1I (stereo not drawn) | inactive | inactive | inactive | inactive | inactive | inactive | inactive | inactive | inactive | inactive | inactive | inactive | inactive | inactive | inactive | -1.91% | inactive | inactive |
| CCOC(=O)[C@@H](N)CS | inactive | inactive | inactive | inactive | inactive | inactive | 29.8 µM (active) | inactive | inactive | inactive | inactive | inactive | inactive | inactive | inactive | -2.02% | inactive | inactive |
| CC1(O)CCC(C(C)(C)O)CC1 (stereo not drawn) | inactive | inactive | inactive | inactive | inactive | inactive | inactive | inactive | inactive | inactive | inactive | inactive | inactive | inactive | inactive | -1.3% | inactive | inactive |
| O=P(O)(O)OC[C@H](O)CO | inactive | inactive | inactive | inactive | inactive | inactive | inactive | inactive | inactive | inactive | inactive | inactive | inactive | inactive | inactive | -3.61% | inactive | inactive |
| OC[C@H]1O[C@@H](O[C@H]2[C@H](O)[C@@H](O)[C@H](O)O[C@@H]2CO)[C@H](O)[C@@H](O)[C@@H]1O | inactive | inactive | inactive | inactive | inactive | inactive | inactive | inactive | inactive | inactive | inactive | – | inactive | inactive | inactive | -4.71% | inactive | inactive |
| NCc1ccccc1CC(=O)N[C@@H]1C(=O)N2C(C(=O)O)=C(CSc3nnnn3CC(=O)O)CS[C@H]12 | inactive | inactive | inactive | inactive | inactive | inactive | inactive | inactive | inactive | inactive | inactive | – | inactive | inactive | inactive | -0.103% | inactive | inactive |
| CCC(Oc1ccccc1)C(=O)N[C@@H]1C(=O)N2[C@@H]1SC(C)(C)[C@@H]2C(=O)O (stereo partly drawn) | inactive | inactive | inactive | inactive | inactive | inactive | inactive | inactive | inactive | inactive | inactive | inactive | inactive | inactive | inactive | -1.86% | inactive | inactive |
| O=C(CO)[C@@H](O)[C@H](O)[C@@H](O)C(=O)O | inactive | inactive | inactive | inactive | inactive | inactive | inactive | inactive | inactive | inactive | inactive | inactive | inactive | inactive | inactive | -2.1% | inactive | inactive |
| C[Se]CCC(N)C(=O)O (stereo not drawn) | inactive | inactive | inactive | inactive | inactive | inactive | inactive | inactive | inactive | inactive | inactive | – | inactive | inactive | inactive | -0.898% | inactive | inactive |
| Cc1ccccc1 | – | – | – | – | – | – | – | – | – | – | – | – | – | – | inactive | -3.48% | – | – |
| O=C(O)C1=C(CSc2nnnn2CS(=O)(=O)O)CS[C@@H]2[C@H](NC(=O)[C@H](O)c3ccccc3)C(=O)N12 | inactive | inactive | inactive | inactive | inactive | inactive | 37.6 µM (active) | inactive | inactive | inactive | inactive | inactive | inactive | inactive | inactive | -0.182% | inactive | inactive |
| CC(C)[C@@H](N)C(=O)O | inactive | inactive | inactive | inactive | inactive | inactive | inactive | inactive | inactive | inactive | inactive | inactive | inactive | inactive | inactive | 2.42% | inactive | inactive |
| OCC(O)CO | – | – | – | – | – | – | – | – | – | – | – | – | – | – | inactive | -5.18% | – | – |
| COC(=O)CC[C@H](N)C(=O)O | inactive | inactive | inactive | inactive | inactive | inactive | inactive | inactive | inactive | inactive | inactive | inactive | inactive | inactive | inactive | -5.81% | inactive | inactive |
| CNC(C)[C@@H]1CC[C@@H](N)[C@@H](O[C@H]2[C@H](O)[C@@H](O[C@H]3OC[C@](C)(O)[C@H](NC)[C@H]3O)[C@H](N)C[C@@H]2N)O1 (stereo partly drawn) | – | – | – | – | – | – | – | – | – | – | – | – | – | – | inactive | -0.0148% | inactive | inactive |
| CC(C)(C)NCC(O)CSc1nc(-c2ccc(C(N)=O)s2)cs1 (stereo not drawn) | inactive | inactive | inactive | inactive | inactive | inactive | inactive | inactive | inactive | inactive | inactive | – | inactive | inactive | inactive | -4.09% | inactive | inactive |
